Potency data for 40 compounds are collected here from PubChem BioAssay (Tox21).

The source made the active and inactive calls. Entries that show only a call come without a potency. Calls follow the shape of the full dose curve.

The experiment in a line: qHTS assay to identify small molecule agonists of the sonic hedgehog signaling (Shh) pathway (AID 1259368).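 Also: NIH/3T3-derived 3T3Gli1-Luc cells carrying a stable Gli1-driven firefly luciferase reporter; nearly all actives have a fitted effect of over 15% in size.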 To be noted: NIH/3T3 Gli1-Luc reporter, luciferase, 24 h; series mostly up to 92.4 µM. An excerpt:
National Center for Advancing Translational Sciences [NCATS]
NIH Chemical Genomics Center [NCGC]
U.S. Environmental Protection Agency [EPA]
National Institutes of Environmental Health Sciences [NIEHS]
National Toxicology Program [NTP]
The sonic hedgehog (Shh) pathway is essential for normal embryonic development. Dysregulation of the Shh pathway can cause severe developmental defects in organs. Therefore chemicals that interfere with the pathway are potential developmental toxicants. A cell line designated 3T3Gli1-Luc (DMB/OARSA/CFSAN/FDA, Laurel, MD), a NIH/3T3 derived clone containing stably integrated Gli1-Luc reporter is used to detect chemical interference of the Shh pathway, by changes in the expression of the firefly Luc gene under the control of the Gli1 transcriptional response element. This cell line was used to screen Tox21 libraries for identifying and prioritizing the potential developmental toxicants that interfere Shh pathway.
3T3 Gli1-Luc cells were dispensed at 2,000 per well in 5uL of culture medium into white solid bottom 1536-well plates (Greiner Bio-One, Monroe, NC) using a Multidrop Combi (Thermo Scientific, Waltham, MA) dispenser. The assay plates were incubated at 37 C and 5% CO2 for 4hr, and then 23nL of compounds dissolved in DMSO and positive control were transferred using a Pintool station (Wako, San Diego, CA). The assay plates were incubated at 37C and 5% CO2 for 24hr. For luciferase read, 4uL of Amplite Luciferase reporter gene assay reagent (AAT Bioquest, Inc. Sunnyvale, CA) was added to each well of the assay plates using Flying Reagent Dispenser (FRD, Aurora Discovery, San Diego, CA) and incubated at room temperature for 30min. The luminescence signal was measured using a ViewLux plate reader (Perkin Elmer, Shelton, CT).
For orientation: qHTS replaces the single test concentration by a dilution series.
For `CCCCCCCCOC(=O)c1ccccc1C(=O)OCCCCCCCC`, the Potency entry is “inactive”.

Consider `COP(=S)(OC)Oc1ccc([N+](=O)[O-])cc1`, for which the Potency result is “inactive”.

On to `CC(C)c1ccc(CO)cc1`, for which the Potency entry was “inactive”.

Turning to `Cc1cc(Cl)ccc1OCCCC(=O)O`, the Potency entry is “inactive”.

Regarding `C[C@]12CCC(=O)C[C@@H]1CC[C@@H]1[C@@H]2CC[C@]2(C)[C@@H](O)CC[C@@H]12`, the Potency entry was “inactive”.

Consider `CCN(N=O)C(N)=O`, for which the Potency entry is “inactive”.

In the case of `C#C[C@]1(O)CC[C@H]2[C@@H]3CCC4=CC(=O)CC[C@]4(C)[C@H]3CC[C@@]21C`, the Potency entry is “inactive”.

Regarding `S=C1NCCN1`, the Potency result was “inactive”.

Turning to `C#CCOS(=O)OC1CCCCC1Oc1ccc(C(C)(C)C)cc1` (stereo not given), the Potency entry is “inactive”.

For `Cc1ccc(OP(=O)(Oc2ccc(C)cc2)Oc2ccc(C)cc2)cc1`, the Potency result is “inactive”.

Turning to `CCOCN(C(=O)CCl)c1c(C)cccc1CC`, the Potency entry was “inactive”.

`CCOc1cc(Oc2ccc(C(F)(F)F)cc2Cl)ccc1[N+](=O)[O-]`: the Potency result was “inactive”.

With `c1ccc(N=Nc2ccccc2)cc1`, the Potency result was “inactive”.

Regarding `CC(O)CCO` (stereo not given), the Potency entry is “inactive”.

On to `O=C(O)CC[N+](=O)[O-]`, for which the Potency result is “inactive”.

On to `CCC(C)(C)c1ccc(O)cc1`, for which the Potency result was “inactive”.

`CCC(C)c1cc([N+](=O)[O-])cc([N+](=O)[O-])c1O` (stereo not given): the Potency result was “inactive”.

For `NC(=S)Nc1ccccc1`, the Potency entry is “inactive”.

For the compound `CCCCCc1cc(O)cc(O)c1`, the Potency entry was “inactive”.

Consider `CCc1cccc(CC)c1N(COC)C(=O)CCl`, for which the Potency result is “inactive”.

`COP(=O)(OC)OC`: the Potency result was “inactive”.

As for `COc1ccc(C(CN(C)C)C2(O)CCCCC2)cc1` (stereo not given), the Potency entry was “inactive”.

Consider `CCOC(=S)S`, for which the Potency result was “inactive”.

For `N#CC(Br)Br`, the Potency result is “inactive”.

In the case of `COC(=O)c1sccc1S(=O)(=O)NC(=O)Nc1nc(C)nc(OC)n1`, the Potency entry is “inactive”.

Consider `O=P(Oc1ccccc1)(Oc1ccccc1)Oc1ccccc1`, for which the Potency result was “inactive”.

Consider `OCC(O)CO`, for which the Potency result is “inactive”.

Turning to `N#CCCCl`, the Potency result is “inactive”.

In the case of `CCN(CC)N=O`, the Potency entry was “inactive”.

Regarding `Nc1ccc(Cl)c(Cl)c1`, the Potency entry was “inactive”.

In the case of `CC(C)(OOC(C)(C)c1ccccc1)c1ccccc1`, the Potency result was “inactive”.

Consider `CCOc1cc(C=O)ccc1O`, for which the Potency result is “inactive”.

Turning to `CNC(=O)Oc1cccc2c1OC(C)(C)O2`, the Potency entry was “inactive”.

Consider `O=S(=O)(Oc1ccc(Cl)cc1)c1ccc(Cl)cc1`, for which the Potency result was “inactive”.

For the compound `O=C(Nc1ccc(Br)cc1)c1cc(Br)cc(Br)c1O`, the Potency result was “inactive”.

As for `Cc1ccccc1[N+](=O)[O-]`, the Potency entry is “inactive”.

`Cc1c(COC(=O)[C@@H]2[C@H](/C=C(\Cl)C(F)(F)F)C2(C)C)cccc1-c1ccccc1`: the Potency result was “inactive”.

`N#Cc1cc(Br)c(O)c(Br)c1`: the Potency entry is “inactive”.

Consider `CCOP(=S)(OCC)O/N=C(\C#N)c1ccccc1`, for which the Potency entry was “inactive”.

On to `CC(C)N(C(=O)SCC(Cl)=C(Cl)Cl)C(C)C`, for which the Potency result was “inactive”.
